# This is a sample that favours compounds with a hit; in the whole collection about 28% have one here.
# Pyk2 oligo antag = Pyk2 (human) oligomerization antagonism. actives 0.83% (n = 99,000). z-score (the deposit names both 25 µM and 10 µM). Q293 cells, Pyk2 FERM NanoBiT luminescence; stronger effect = lower value. Q14289;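 active = Z-score of -3 or lower, scaled per plate to the spread of control and sample wells; inactive = z-score above -3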;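 also: negative z-score means lost luminescence so less FERM oligomerization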
# CYP2C19 inhib = human CYP2C19 inhibition; P33261; CYP2C19 Supersomes, luciferin-H EGE luminescence, 30 min; inhibition, % at 5 µM; actives 21% (n = 96,000); AID 778;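 active = CYP2C19 inhibition above a set limit at 5 µM in the primary screen, cut at about 50% in these data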;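 also: plate controls were negative control wells for no effect and 2.5 mM tranylcypromine positive control for full effect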
# CYP2C9 activ = CYP2C9 (human) activation; P11712; recombinant CYP2C9, luciferin-H conversion, luminescence; stronger effect = higher value; factor 1 = untreated enzyme, 0 = blocked; activation factor at 5 µM; actives 1.4% (n = 96,000);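 active = activation factor of 2 or more for CYP2C9 at a 5 µM dose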;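 also: 0 = sulfaphenazole-blocked wells and 1 = vehicle-only wells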
# CYP2C9 inh = human CYP2C9 inhibition; P11712; CYP2C9 Supersomes, luciferin-H conversion, luminescence; inhibition, % at 5 µM; actives 20% (n = 96,000);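 active = blocking of liver enzyme CYP2C9 beyond about 50% at 5 µM, limit read from the data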
# CYP2C19 act = activators of human cytochrome P450 2C19. recombinant CYP2C19, luciferin-H EGE luminescence; stronger effect = higher value; 0 = fully inhibited enzyme, 1 = untreated enzyme. activation factor at 5 µM. 96,000 tested, under 10 active;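 active = activation factor of at least 2 at 5 µM in the primary screen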;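 also: 0 = wells with 2.5 mM tranylcypromine and 1 = vehicle-only wells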
# Active calls of the source: *; / = no result given.
SMILES,Pyk2 oligo antag,CYP2C19 inhib,CYP2C9 activ,CYP2C9 inh,CYP2C19 act
FC(F)(F)c1cnc2c(c1)Nc1ccccc1S2,-0.62,29.5,0.8,16.1,0.7
COC(=O)CN(C(=S)Nc1ccc(F)cc1)C1CC(=O)N(c2ccc(OC)cc2)C1=O (stereo not drawn),0.31,93.4*,0.4,62.4*,0.1
O=C(OCC(=O)N1CCc2ccccc21)c1cccnc1Cl,1.12,9.2,1,1.8,0.9
O=C(O)C1CC(=O)N(c2ccc(F)c(F)c2)C1 (stereo not drawn),0.14,1.0,1,2.6,1
Cc1nn(C(C)C(=O)NCCCc2ccccc2)c(=O)c2cc3occc3n12 (stereo not drawn),0.85,71.4*,0.3,68.4*,0.3
Cc1ccc(/C(N)=N/OC(=O)c2cccs2)cc1,0.62,/,/,/,/
COC(=O)c1ccccc1NC(=O)c1ccc(COc2cccc3ccccc23)o1,-0.69,33.4,0.4,57.7*,0.7
O=C(Nc1nc(-c2ccc(S(=O)(=O)N3CCCCCC3)cc2)cs1)c1cccs1,-0.61,10.3,0.5,53.0*,0.9
COc1cccc(NC2CC(=O)N(CCc3ccccc3)C2=O)c1 (stereo not drawn),-1.47,49.8,0.8,20.9,0.5
Cc1ccc2nc(NC(=O)CSc3nc4ccccc4o3)sc2c1,1.54,45.1,0.4,55.0*,0.5
COc1ccccc1-c1c(C)nn2c(N3CCN(c4ccccc4OC)CC3)cc(C)nc12,/,75.6*,0.5,49.5,0.2
Cc1nc(NC(=O)c2ccccc2)sc1-c1csc(NCCc2ccccc2)n1,0.09,48.1,0.2,77.7*,0.5
CCSCCOC(=O)C1=C(C)NC(=O)NC1c1ccc2c(c1)OCO2 (stereo not drawn),/,36.1,0.8,24.5,0.6
O=C(NCC1CCCO1)c1csc2c1CCCC2 (stereo not drawn),0.57,0.4,1.5,-47.4,1
COc1ccc(C(c2nnnn2C2CCCC2)N2CCC(C(N)=O)CC2)c(OC)c1 (stereo not drawn),-0.35,6.2,1,3.9,0.9
O=C(COc1ccccc1)Nc1ccccc1C(=O)NCc1ccco1,-1.93,58.3*,0.4,63.5*,0.4
CN(C)C(=O)c1snnc1-c1ccccc1,2.61,20.4,0.8,21.4,0.8
COc1cc(C#N)ccc1OCC(=O)c1ccc2c(c1)OCCO2,0.21,62.0*,1.1,-6.0,0.4
COc1ccc(C2N(C(=O)N3CCOCC3)CCN2S(=O)(=O)c2ccc(C)cc2)cc1 (stereo not drawn),0.53,18.0,0.6,41.0,0.8
COc1ccc(NC(=S)N/C(=N/CS(=O)(=O)c2ccccc2)c2ccccc2)cc1,0.26,/,/,/,/
C=CCN=C1SC(C)C(=O)N1S(=O)(=O)c1ccccc1 (stereo not drawn),2.84,73.3*,1.4,-36.4,0.3
O=C(c1ccccc1)C(CCC(CN1CCOCC1)C(=O)c1ccccc1)CN1CCOCC1 (stereo not drawn),-1.61,69.2*,0.7,32.2,0.3
O=C(O)CCCC(=O)Nc1ccc(Br)cc1C(=O)O,-0.34,/,/,/,/
COc1ccc(C2(CNC(=O)CCC(=O)O)CCCC2)cc1OC,0.75,14.7,1.1,-7.3,0.9
CCC(C)(C)NC(=O)CN(C(=O)CCC(=O)Nc1ccccn1)c1ccc(F)c(Cl)c1,-0.38,84.9*,0.3,74.9*,0.2
SMILES,Pyk2 oligo antag,CYP2C19 inhib,CYP2C9 activ,CYP2C9 inh,CYP2C19 act
COC(=O)c1ccccc1OCCOc1ccccc1C(=O)OC,0.12,62.4*,0.5,46.7,0.4
C1CCC(OCCN2CCN(CCOC3CCCCC3)CC2)CC1,-0.44,-21.4,1.3,-25.5,1.2
CN1c2ccsc2C(O)=C(C(=S)Nc2ccc(F)c(Cl)c2)S1(=O)=O,-1.17,-0.4,0.2,84.1*,1
Cc1cc(C(=O)CSc2nnc(-c3cccnc3)n2-c2ccccc2F)c(C)n1C,0.88,/,/,/,/
Cc1ccc(NC2CC(=O)N(Cc3ccccc3)C2=O)cc1 (stereo not drawn),0.47,67.9*,1.5,-45.6,0.3
O=c1c(CN2CCN(Cc3ccccc3)CC2)coc2ccc(Cl)cc12,0.16,44.3,2.8*,-182.1,0.6
COc1ccc(CCNC(=O)C2CCN(S(=O)(=O)N3CCCCC3)CC2)cc1OC,1.05,1.3,0.9,13.3,1
CCN(CC)C(=O)c1cn(CC)c(=O)c2cc(OC)c(OC)cc12,1.2,-22.6,1.1,-12.8,1.2
CCc1c(C)nc2ncnn2c1N1CCC(C(=O)N2CCN(c3ccc(F)cc3)CC2)CC1,-0.59,60.6*,0.9,5.7,0.4
Nc1nc(-c2cccc(Br)c2)cs1,0.43,63.6*,1,-0.3,0.4
CN(CC(=O)N1CCCCCC1)S(=O)(=O)c1cccc2cccnc12,/,16.5,3.3*,-225.9,0.8
COc1ccc(N(CC(=O)NN=C2CCCCCCC2)S(=O)(=O)c2ccccc2)cc1,-0.68,32.3,0.6,43.2,0.7
CCOc1ccccc1N1CCN(C2=C(NS(=O)(=O)c3cccs3)C(=O)c3ccccc3C2=O)CC1,-0.46,92.0*,0,99.7*,0.1
COc1ccc(NC(=O)c2ccccc2Cl)cc1NC(=O)CN1CCOCC1,0.6,17.3,0.9,10.5,0.8
C=CCc1ccc(OCCOc2cccc3ccc(C)nc23)c(OC)c1,-1.31,36.1,2.1*,-107.4,0.6
COc1ccc(S(=O)(=O)NCc2csc(C)n2)cc1,-0.29,45.6,1.1,-7.4,0.5
Cc1ccc(C(=O)N2CCN(c3ccc(C(F)(F)F)cn3)CC2)c(C)c1,-0.08,63.5*,0.8,18.9,0.4
Nn1c(SCC(=O)N2CCCc3ccccc32)nnc1-c1ccc(Cl)cc1,0.87,11.9,0.9,13.0,0.9
CC1CCN(C(=O)CSc2nc3ccccc3c(=O)n2Cc2ccc3c(c2)OCO3)CC1,-0.74,62.0*,0.3,67.2*,0.4
Fc1ccc(CSc2nsc(SCc3ccc(F)cc3)n2)cc1,0.66,24.3,0.8,15.0,0.8
COc1ccc(OC)c(-n2c(SCC(N)=O)nnc2-c2c[nH]c3ccccc23)c1,/,38.7,0.4,58.4*,0.6
COc1cccc(NC(=O)CSc2nnc(CN3CCOCC3)n2C)c1,0.9,-2.7,1.1,-13.5,1
Cc1nn(C(C)C(=O)NCC2CCCO2)c(=O)c2cc3occc3n12 (stereo not drawn),1.62,3.3,1.1,-13.6,1
CS(=O)(=O)N1CCCC(C(=O)N2CCc3ccccc3C2)C1 (stereo not drawn),0.58,13.3,1,2.2,0.9
Cc1ccccc1S(=O)(=O)Cc1ccc(C(=O)NCc2cccnc2)o1,-0.28,98.0*,0.3,67.4*,0
CN(C)S(=O)(=O)c1cccc(NC(=S)Nc2ccc(Cl)cc2Cl)c1,0.96,71.0*,0.3,67.1*,0.3
C/C(=C\C#N)n1nc(C)cc1N,-0.27,-3.0,1,-2.3,1
Cc1nc(SCc2c(F)cccc2Cl)c2c(=O)n(C)c(=O)n(C)c2n1,/,11.5,0.7,29.3,0.9
Cn1nc(C(=O)Nc2c(-c3ccccc3)nc3sccn23)c2ccccc2c1=O,0.66,-10.9,1.1,-10.8,1.1
